Experiment: JC-1 mitochondrial potential readout, lung cancer cells – cell-based, A549, JC-1 fluorescence, basal, 24 h, 100 nL, profiling panel (AID 1138);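 note: A549 lung adenocarcinoma cells under basal conditions with no added stimulus; test concentration not given here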
Settings: higher = more signal

Row | Compound | z-score
1 | CC(=O)Nc1cc(Br)ccc1C(=O)O | 0.204
2 | Cc1ccccc1C(O)C1C=CC2C(=O)N(C)C(=O)C2N1N1CCCCC1 (stereo not given) | 0.0822
3 | [N-]=[N+]=NCc1ccccc1[C@@H]1OC(c2ccc(OCCCO)cc2)=N[C@]1(Cc1ccccc1)C(=O)N1CCCCC1 | 2.06
4 | COCC(=C=CC[C@H](O)c1ccc(OCCO)cc1)C[C@H](O)c1cc(Cl)cc(Cl)c1O | 0.268
5 | COC(=O)[C@@]1(Cc2ccc(OC)cc2)[C@H]2c3cc(C(=O)N4CCCC4)n(Cc4ccccn4)c3C[C@H]2CN1C(=O)c1ccccc1 | 1.37
6 | COc1ccc([Si](C)(C)[C@@H]2[C@@H](CCn3cc([C@H](O)c4ccccc4)nn3)O[C@]3(C(=O)N(Cc4ccc(N5C(=O)c6cccc7cccc5c67)cc4)c4ccccc43)[C@H]2C)cc1 | 1.57
7 | O=C1O[C@@H](c2ccccc2)[C@@H](c2ccccc2)N2[C@@H](c3ccc(O)cc3)[C@]3(C(=O)Nc4ccc(C#CC5(O)CCCCCC5)cc43)[C@@H](C(=O)N3CCCCCCC3)[C@H]12 | -0.15
8 | O=C1[C@]2(CO)C=C(Br)[C@@H](C[C@@H]2c2ccccc2)[C@@]12CO2 | 0.116
9 | COCCOC(=O)N1C(=O)[C@@]2(c3cc(C#CCCO)ccc31)[C@H](c1ccccc1OCCO)N1[C@H](c3ccccc3)[C@H](c3ccccc3)OC(=O)[C@H]1[C@@H]2C(=O)N1CCN(c2ncccn2)CC1 | -0.835
10 | CC=CC(O)C1C=CC2C(=O)N(c3ccccc3)C(=O)C2N1Nc1ccc(C(C)C)cc1 (stereo not given) | -0.723
11 | CC(c1ccccc1)C(O)C1C=CC2C(=O)NC(=O)C2N1Nc1ccccn1 (stereo not given) | 0.845
12 | C=CCC(OC(C)=O)[C@@H]1[C@@H](N(Cc2ccc(-c3cccc(C(F)(F)F)c3)o2)C(=O)c2ccc(C)cc2)c2cc(OCCCO)ccc2N1C(=O)c1ccc(-c2ccccc2)cc1 (stereo not given in full) | 2.31
13 | COc1ccc([Si](C)(C)[C@@H]2[C@@H](CC(=O)N3CCC[C@H]3CO)O[C@]3(C(=O)N(C)c4c(Br)cc(C)cc43)[C@H]2C)cc1 | 0.66
14 | O=C1O[C@H](c2ccccc2)[C@H](c2ccccc2)N2[C@H]1[C@@H](C(=O)O)[C@]1(C(=O)Nc3ccc(C#CC4=CCCCC4)cc31)[C@H]2c1ccc(OCCO)cc1 | -2.57
15 | CCCNC(=O)[C@@]1(c2ccc([N+](=O)[O-])cc2)CC(=O)N(CC23CC4CC(CC(C4)C2)C3)[C@@H]1c1ccc(CO)cc1 | 0.582
16 | CC(C)C[C@@H]1NC(=O)[C@H]2C[C@@H](C(=O)NCCCCCCNC(=O)CS)[C@@H](c3cccc(OCCO)c3)N2C1=O | 1
17 | Cc1cc(C)c(C(O)C2C=CC3C(=O)N(C)C(=O)C3N2Nc2ccccc2)c(C)c1 (stereo not given) | 0.362
18 | O=C1OCCC=C[C@H]2OC34C=CCN(Cc5ccccc5)C(=O)[C@H]3N(CCCO)C(=O)[C@@H]4C12 (stereo not given in full) | -0.778

Row | Compound | z-score
19 | COCCOC(=O)N1C(=O)[C@@]2(c3cc(C#CCC(C(=O)OC)C(=O)OC)ccc31)[C@H](c1ccc(O)cc1)N1[C@H](c3ccccc3)[C@H](c3ccccc3)OC(=O)[C@H]1[C@@H]2C(N)=O | -0.82
20 | COCCOC(=O)N1C(=O)[C@@]2(c3cc(C#CCC(C(=O)OC)C(=O)OC)ccc31)[C@H](c1ccccc1OCCO)N1[C@H](c3ccccc3)[C@H](c3ccccc3)OC(=O)[C@H]1[C@@H]2C(N)=O | 0.833
21 | C=CCNC(=O)[C@H]1[C@@H]2C(=O)O[C@@H](c3ccccc3)[C@@H](c3ccccc3)N2[C@@H](c2ccc(O)cc2)[C@]12C(=O)N(C(=O)OCCOC)c1ccc(C#CCCO)cc12 | 0.956
22 | CC(C)CNC(=O)[C@@H]1c2ccccc2C(=O)N(Cc2cc(C(F)(F)F)cc(C(F)(F)F)c2)[C@H]1c1ccc(CO)cc1 | 0.157
23 | O=C(CS)NCCCCCCNC(=O)[C@@H]1C[C@@H]2C(=O)N3CCC[C@H]3C(=O)N2[C@@H]1c1ccc(O)cc1 | -1.13
24 | CCCCCCc1nc(CCCc2cc3c(c(CCCCCC)n2)[Si](C(C)C)(C(C)C)OC3)cc2c1[Si](C(C)C)(C(C)C)OC2 | 0.531
25 | O=C1O[C@H](c2ccccc2)[C@H](c2ccccc2)N2[C@H]1[C@@H](C(=O)NC[C@H](O)c1ccccc1)[C@]1(C(=O)Nc3ccc(C#CCCO)cc31)[C@H]2c1ccc(O)cc1 | -1.17
26 | C=C[C@@H](COC(C)=O)N(Cc1ccccc1[N+](=O)[O-])S(=O)(=O)c1ccc(Br)cc1 | 0.505
27 | O=C1N(CCS(=O)(=O)c2ccccc2)Cc2ccccc2C[C@]12N=C(c1ccc(OCCCO)cc1)O[C@@H]2c1ccccc1 | 0.685
28 | CCOC(=O)C1=C[C@@H](CC)N(S(=O)(=O)c2ccc(C)cc2)[C@H]1c1ccccc1 | 2.94
29 | Cc1ccc(S[C@]2(C(=O)NCc3ccccc3)CC(=O)N(Cc3ccccc3)[C@@H]2c2ccc(CO)cc2)cc1 | 0.561
30 | CC(C)c1ccc(NN2C(C(O)c3ccc(N(C)C)cc3)C=CC3C(=O)N(c4ccccc4)C(=O)C32)cc1 (stereo not given) | 0.594
31 | CS(=O)(=O)CCOC(=O)C1=CC(c2ccc(CO)cc2)=CC(C2CC2)N(Cc2cc3c(cc2Br)OCO3)C=C1C(=O)OCCS(C)(=O)=O (stereo not given) | 2.44
32 | O=C1O[C@@H](c2ccccc2)[C@@H](c2ccccc2)N2[C@@H](c3ccc(OCCO)cc3)[C@]3(C(=O)Nc4ccccc43)[C@@H](C(=O)Nc3nc4ccccc4s3)[C@H]12 | -2.13
33 | CN(C)CCCCNC(=O)[C@H]1C[C@H]2C(=O)N[C@@H](Cc3ccccc3)C(=O)N2[C@H]1c1ccc(O)cc1 | -0.884
34 | C=CCC(OC(C)=O)[C@@H]1[C@@H](N(Cc2ccc(-c3ccccc3)cc2)C(=O)Cc2ccc(F)cc2)c2cc(OCCCO)ccc2N1C(=O)c1ccc2ccccc2n1 (stereo not given in full) | 1.94
35 | COC(=O)[C@@]1(Cc2ccccc2N=[N+]=[N-])COC(c2ccc(OCCCO)cc2)=N1 | 0.719

— PubChem BioAssay
